# Measurements taken from PubChem BioAssay AID1628 (Sanford-Burnham Center for Chemical Genomics, 2009).
# Screen size: about 190,000 compounds; about 930 (0.49%) were called active. The list shows a part of the results. Potency and affinity values are given separately. A number with no mark means an inactive call.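 Rule for the calls: active = z-score of insulin promoter reporter brightness in nuclei below -3 at 5 µM, with at least 500 cells counted; inconclusive = wells with under 500 cells, flagged as toxic or sparse; inactive = the rest.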
# Assay: insulin promoter down-regulators in MIN6 cells, imaging, high-content screening, mouse beta cells (AID 1628)
# Conditions: MIN6 insulin promoter GFP reporter, at 5 µM, active compounds read low
row,Structure (SMILES),z-score
1,CCOCCCNc1nc2c(C)cccn2c(=O)c1/C=C1\SC(=S)N(CC(C)C)C1=O,4.38
2,COc1ccc(CCn2c(C3CCCCC3)nc3c(c(=O)c4ccccc4n3C)c2=O)cc1,-3.39 (active)
3,COc1ccc2c(c1)sc1nc(-c3ccccc3)cn12,-7.22 (active)
4,O=C(O)CCCN=Cc1c(O)c2ccccc2oc1=O,2.46
5,Cn1c(=O)c(NC2CCCCC2)c2c3c(cccc31)C(=O)c1ccccc1-2,16.9
6,Cc1cc(Nc2nn(C)c(N)c2C#N)ccc1F,6.01
7,CCC(=O)Oc1ccc(C(=O)Nc2c[nH]c(=O)[nH]c2=O)cc1,-5 (active)
8,O=C(Nc1ccon1)c1cccc(S(=O)(=O)N2CCCCC2)c1,3.46
9,COc1ccc2c(C)cc(SCC(=O)N(C)C3CCS(=O)(=O)C3)nc2c1 (stereo not given),4.13
10,Cc1ccc(NC(=O)/C=C/c2ccc([N+](=O)[O-])s2)cc1,16.6
11,CCC(C)N1C(=O)/C(=C/c2c(NCCCOC(C)C)nc3c(C)cccn3c2=O)SC1=S (stereo not given),13.1
12,COCc1cc(C)nc(Nc2ccccc2C)c1C#N,3.32
13,COc1ccc(-c2nnc3sc(C(C)N4C(=O)c5ccccc5C4=O)nn23)cc1 (stereo not given),1.87
14,COc1ccc(NC(=S)N(CCCN2CCC(C)CC2)Cc2cccs2)cc1,1.67
15,CN(C)c1ccc(C(=O)N/N=C/c2cc(Br)cc(Br)c2O)cc1,4.65
16,Cn1c(/C(C#N)=C/c2ccc(-c3ccc(S(N)(=O)=O)cc3)o2)nc2ccccc21,4.53
17,COc1cc2c3nnc(-c4ccc(F)cc4)c-3cn(Cc3ccccc3F)c2cc1OC,6.27
18,O=C(OCC(=O)N1CCN(C(=O)c2ccco2)CC1)c1ccccc1OCc1ccccc1,11.8
19,Cc1cc(N2CCCC2)ccc1/C=C1/C(=O)N(C)C(=S)N1C,3.32
20,COc1ccc(NC(=O)C(=O)NCc2ccncc2)c(OC)c1,-4.99 (active)
21,Cc1ccccc1C(=O)NCCCc1ccccc1,-5.2 (active)
22,COc1ccccc1-c1c(C)c(C)nc(N)c1C#N,-0.95
23,CC(C)c1nc2oc3c(N4CCN(C)CC4)ncnc3c2c2c1CCC2,-3.12 (active)
24,CN1CCN(c2ccccc2NC(=O)c2ccc(N3CCCC3)c([N+](=O)[O-])c2)CC1,-3.01 (active)

row,Structure (SMILES),z-score
1,CN(CCCNC(=O)CN1C(=O)CC(C)(C)S(=O)(=O)c2ccccc21)C1CCCCC1,3.03
2,Cc1cc2oc(=O)cc(CN3CCN(S(=O)(=O)c4ccc5c(c4)OCCO5)CC3)c2cc1C,-4.33 (active)
3,COC(=O)c1ccc(COc2ccc3c(C)c(C)c(=O)oc3c2)o1,3.49
4,Cc1cccc(NC(=O)CCNS(=O)(=O)c2cccc3nonc23)c1,0.73
5,CCc1cc2c(CN3CCN(CCO)CC3)cc(=O)oc2cc1O,3.59
6,COc1cc(C2C(C#N)=C(C)NC3=C2C(=O)CC(C)(C)C3)ccc1O (stereo not given),-4.47 (active)
7,COc1ccc(-c2nn(-c3ccccc3)cc2/C=C(\C#N)S(=O)(=O)c2ccccc2)cc1OC,-4.08 (active)
8,CN(/C(=N\S(=O)(=O)c1ccccc1)c1ccccc1)c1ccc(O)cc1,1.42
9,O=C(Nc1ccc(N2CCN(C(=O)c3ccco3)CC2)c(Cl)c1)c1cc2ccccc2o1,-5.03 (active)
10,Cc1ccc(/C=C/C(=O)O)cc1S(=O)(=O)NCCO,-4.14 (active)
11,C=CCN1C(=O)/C(=C/c2ccc(N(C)C)cc2)S/C1=N\c1nnc(CC)s1,14.1
12,COc1cc2nc(/C=C/c3ccc(N(C)C)cc3)sc2cc1SC,15.9
13,COc1ccc(C)cc1NC(=O)c1nnn(Cc2cccc(C(F)(F)F)c2)c1N,3.48
14,CCOC(=O)c1c(C)c(C(=O)NC2CCCCC2)c(C)n1CC,-3.91 (active)
15,Nc1nnc(-c2cc3c(ccc4ccccc43)oc2=O)s1,8.81
16,COc1ccc(-c2csc(N(CCCN3CCOCC3)C(=O)c3ccco3)n2)cc1,-4.01 (active)
17,CC(=O)NCCN=C(C)c1sc2ccccc2c1O,-3.06 (active)
18,NC(=NCc1ccc2c(c1)OCO2)NC(=O)c1ccccc1,-3.43 (active)
19,CCc1ccc(N2CC(O)(c3cccs3)[N+]3=C2SCCC3)cc1 (stereo not given),-3.76 (active)
20,C=CCC(c1ccccc1)N(C(C)=O)c1ccco1 (stereo not given),3.62
21,Cc1cc(C)nc(NC2=NCC(=O)N2c2ccc(Cl)cc2)n1,-3.4 (active)
22,CC(CNCC1CCCO1)COc1cccc2ccccc12 (stereo not given),-4.31 (active)
23,COc1ccc(Cl)cc1NC(=O)c1c(-c2ccccc2)noc1C,18
24,CN1CC=C2C(C#N)=C(N)C(C#N)(C#N)C(Cc3ccccc3)C2C1 (stereo not given),3.5

row,Structure (SMILES),z-score
1,O=C(Nc1ccccc1)c1ccccc1NS(=O)(=O)c1ccc(Cl)s1,-3.51 (active)
2,O=C(COC(=O)c1cc(S(=O)(=O)N2CCOCC2)ccc1O)NCC1CCCO1 (stereo not given),3.77
3,CCCN(CCC)S(=O)(=O)c1ccc(C(=O)OCCN2C(=O)c3cccc4c(N5CCOCC5)ccc(c34)C2=O)cc1,6.18
4,O=C1C=C(Nc2ccc(O)cc2)CC(c2ccco2)C1 (stereo not given),6.78
5,COc1ccccc1N1CCN(CC(O)COc2ccc(S(=O)(=O)N3CCOCC3)cc2)CC1 (stereo not given),-3.8 (active)
6,CCC(=O)Nc1ccc2c(c1)ncn2-c1ccccc1,4.96
7,CCCc1cc(=O)[nH]c(SCC(=O)NCCCC(=O)OCC)n1,3.15
8,O=C(CSc1ccc(-c2ccccc2)nn1)NCC1CCCO1 (stereo not given),3.02
9,CC(C)(C)NS(=O)(=O)c1ccc(CCC(=O)NCc2ccc3c(c2)OCO3)cc1,0.89
10,CCN(CC)C(=O)c1sc2nc(-c3cccs3)cc(-c3cccs3)c2c1N,4.15
11,COc1ccc(-c2cc(C(=O)Nc3cc(S(=O)(=O)N4CCOCC4)ccc3N3CCOCC3)c3ccccc3n2)cc1,-3.45 (active)
12,Cc1nc2ccccn2c1P(=O)(N1CCCCC1)N1CCCCC1,0.76
13,CC1=C(C(=O)OCc2ccccc2)C(c2ccccc2)NC(=O)N1CCCCCC(=O)O (stereo not given),-5.52 (active)
14,COc1ccc(Cc2nc(-c3ccc(NC(=O)c4cccnc4)cc3)no2)cc1,-4.08 (active)
15,C=CCn1c(SCCOc2ccc(OC)cc2)nnc1C(C)NC(=O)Cc1ccc(OC)cc1 (stereo not given),4.23
16,COc1ccc(C(=O)/C=C/c2ccccc2)c(O)c1,-0.73
17,COc1cc(C(C(=O)NC(C)(C)C)N(Cc2ccccc2)C(=O)c2cnccn2)cc(OC)c1OC (stereo not given),-0.06
18,CN(C)S(=O)(=O)c1cc(C(=O)NCC2CCCO2)c(Cl)cc1Cl (stereo not given),-4.71 (active)
19,O=C1CCCC(O)=C1C=NCCc1ccccc1,3.02
20,N#C/C(=C\c1ccc(N2CCCCC2)o1)C(=O)Nc1cccc(Br)c1,12.9
21,O=C(Nc1ccc(Cl)cn1)c1ccc([N+](=O)[O-])o1,-3.08 (active)
22,Cc1cccc(NC(=O)C2CCCN(C(=O)NC3CCCCC3)C2)c1C (stereo not given),-3.03 (active)
23,CC(C)SC1=NC(C)(C)C=C(/C=C/c2ccc(Cl)cc2Cl)N1,3.58
24,COc1ccc(CN2C(=O)/C(=C/c3ccc(-c4ccc(Cl)c(C(=O)O)c4)o3)SC2=S)cc1,5.56

row,Structure (SMILES),z-score
1,CCc1nnc(NC(=O)CCC(=O)NCc2ccccc2OC)s1,4.05
2,COc1nc(OC)nc(N2CCC(C(=O)NCc3cccs3)CC2)n1,3.48
3,COc1ccccc1C(c1nnnn1Cc1ccccc1)N1CCN(c2nc3ccccc3s2)CC1 (stereo not given),-5.06 (active)
4,CC(CNC(=O)c1cncc(O)c1)NC(=O)c1cncc(O)c1 (stereo not given),3.21
5,Cc1c(N=C2N=C(NC(=O)c3cccs3)c3ccccc32)c(=O)n(-c2ccccc2)n1C,6.23
6,OC(CN1CCCCC1)CN(c1ccccc1)c1ccccc1 (stereo not given),-4.02 (active)
7,CCOc1ccccc1N=C1NC(=O)CS1,-6.97 (active)
8,Nc1cccc2c1C(=O)N(C(=O)c1cccc(S(=O)(=O)N3CCCC3)c1)C2=O,3.15
9,N#Cc1c(-c2ccco2)cc(C2CC2)nc1SCC(=O)c1ccccc1,5.22
10,COc1ccc(-c2nnc(SCC(=O)N(Cc3ccccc3)C(C)(C)C)o2)cc1OC,-5.96 (active)
11,Cc1nc2ccc(NC(=O)c3cc(S(=O)(=O)N4CCOCC4)ccc3C)cc2s1,-3 (active)
12,O=C(O)c1ccccc1-c1ccccc1C(=O)NNc1ccccc1,-3.66 (active)
13,CC(=Nc1ccc(C)cc1C)c1sc2ccccc2c1O,3.96
14,Cc1cccc(OCC(=O)NNC(=O)Nc2cccc(Cl)c2)c1C,-5.42 (active)
15,COCC(C)n1c(SCC(=O)NC(=O)Nc2ccc3c(c2)OCCO3)nc2ccccc2c1=O (stereo not given),-4.52 (active)
16,O=C(/C=C/c1cn(CC(O)CN2CCCCCC2)c2ccccc12)c1cccs1 (stereo not given),5.06
17,N#Cc1ccc(-c2ccccc2)nc1SCC(=O)c1cccc(Cl)c1,4.3
18,CC1Cn2c(nnc2C23CC4CC(CC(C4)C2)C3)S1 (stereo not given),-3.06 (active)
19,CN1CC=C2C(C#N)=C(N)C(C#N)(C#N)C(c3ccsc3)C2C1 (stereo not given),4.07
20,N#C/C(=C/c1ccc(N2CCOCC2)o1)C(=O)Nc1ccccc1,4.15
21,O=C(COc1ccc2ccccc2c1Br)Nc1ncn[nH]1,1.51
22,Cc1cc(C)cc(NC(=O)/C=C/c2ccc([N+](=O)[O-])s2)c1,5.99
23,CCc1ccc(NC(=O)c2c(C(=O)Nc3ccccc3)sc3nc(C)cc(=O)n23)cc1,-3.57 (active)
